Experimental data taken from PubChem BioAssay.
Records with an inconclusive call do not appear. The source made the active and inactive calls.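 Rule for the calls, unless noted: active = RAM network inhibition above 8.4% in each of two replicates, 3 SD over the compound average; inconclusive = above 8.4% inhibition in only one replicate; inactive = 8.4% inhibition or less in each replicate.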

What was measured:
[1] = HUVEC growth inhibition – cell-based, human, primary screen (AID 575;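 active = viability at or below 30% in both replicate assays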;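 note: 100% = median of untreated cell wells with 0.1% DMSO on each plate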); conditions: HUVEC proliferation, CellTiter-Glo luminescence, 72 h; at 10 µM; stronger effect = lower value
[2] = H69AR cell proliferation blockers – human, duplicate replicates, primary screen (AID 580;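 active = viability at or under a set limit in both replicates, limit being median viability minus 3 SD, cut at about 48% in these data, passing the limit was not always enough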;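 note: 100% = mean luminescence of untreated wells and 0% = no signal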); conditions: H69AR lung tumor cells viability, ATP luminescence, 72 h; at 10 µM; stronger effect = lower value
[3] = MRP1 drug-resistance reversers in H69AR cells – cell-based, doxorubicin co-treatment, pilot screen (AID 601;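 active = viability loss from added drug above about 55%, and viability with drug at most 40%, in both replicates, limit read from the data, passing the limit was not always enough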); conditions: CellTiter-Glo, 72 h, at 10 µM; for differential viability (reversal): stronger effect = higher value
[4] = yeast transport mutant growth inhibition pilot in 384-well plates, post-Golgi transport modulator project (AID 636; in the data active = inhibition above about 31%); conditions: absorbance 615 nm, about 18 h, stronger effect = higher value
[5] = growth suppression of yeast trafficking mutant, preliminary HTS, modulators of trafficking downstream of Golgi apparatus project, 1536-format plate, OD 615 nm (AID 637; in the data active = inhibition above about 30%); conditions: yeast transport mutant growth, absorbance 615 nm, 18 h; stronger effect = higher value
[6] = S. cerevisiae growth inhibition in permissive medium (OD615), pilot counter-assay for S. cerevisiae lifespan shortening project, permissive growth control (AID 705;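 active = growth inhibition above 25% in both replicates, a cutoff set 3 SD above the mean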); conditions: OD615, 24 h, at 10 µM, stronger effect = higher value
[7] = S. cerevisiae growth inhibition in restrictive medium, OD615, pilot screen, restrictive growth control, yeast lifespan reduction project (AID 706;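 active = growth inhibition above a set limit, 3 SD over mean compound inhibition, in both replicates, cut at about 43% in these data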;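 note: modified DeaD lifespan yeast strain shifted to restrictive glucose medium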); conditions: OD615, 48 h, at 10 µM, stronger effect = higher value
[8] = doxorubicin toxicity protection in MRP-1 cells – H69AR cells, CellTiter-Glo, duplicate, MRP-1 activator project, pilot screen (AID 807;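 active = viability increase at or above a cutoff of the median across tested compounds plus 3 SD, cut at about 8.5% in these data, passing the limit was not always enough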;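 note: compound pretreatment 18-22 h then 72 h combined with doxorubicin; 0% = doxorubicin alone and 100% = vehicle without doxorubicin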); conditions: H69AR viability with doxorubicin, CellTiter-Glo luminescence; at 10 µM; stronger effect = higher value
[9] = viability of HCT116 without oncogenic beta-catenin – human colon tumor cells, pilot screen (AID 823;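 active = cell viability at or below a set limit in both duplicate runs, the limit being the all-compound median minus 4 SD, cut at about 23% in these data, passing the limit was not always enough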;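 note: 0% = wells killed by 20 µM Hyamine and 100% = untreated DMSO cell wells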); conditions: HCT116 beta-catenin knockout viability, CellTiter-Glo, 60 h; at 10 µM; stronger effect = lower value
[10] = viability of PTEN-null HCT116 cells – cell-based, HCT116 clonal line, CellTiter-Glo, pilot screen (AID 824;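 active = viability at or below 27.92% in each of two runs, the all-compound median minus 4 SD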;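 note: 0% = 20 µM Hyamine control and 100% = vehicle cell control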); conditions: HCT116 PTEN-deleted viability, 60 h, at 10 µM, stronger effect = lower value
[11] = RAM pathway blockade in budding yeast – dse1pr::URA3 reporter, 5-FOA selection, pilot screen (AID 869;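 active = inhibition over a set limit, the all-compound mean plus 3 SD, in both replicate runs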;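 note: 0% = DMSO wells with no growth and 100% = 10 µM 1-NA-PP1 with full growth; RAM network block rescues cells from 5-FOA so hits raise OD615 growth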); conditions: S. cerevisiae dse1pr::URA3 5-FOA growth, OD615, 2 d; at 10 µM; stronger effect = higher value; strain carries analog-sensitive mutant Cbk1 kinase
[12] = RAM signaling pathway blockade in yeast – S. cerevisiae, Pdr1DBD-CYC8 efflux-inhibited sensitized strain, primary screen (AID 1298);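 note: 0% = DMSO untreated cells without growth and 100% = 10 µM 1-NA-PP1 full growth; higher means more yeast growth rescued from 5-FOA killing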; conditions: S. cerevisiae cbk1-as DSE1-URA3 strain, 5-FOA growth OD615, 2 d; at 50 µM; stronger effect = higher value
[13] = H69AR cells + 2 uM doxorubicin, measured here: viability with 2 uM doxorubicin, stronger effect = lower value
[14] = H69AR cells, compound alone cytotoxicity

Row | SMILES | viability [1] | viability [2] | differential viability (reversal) ([3]; H69AR cells + 2 uM doxorubicin) | viability [3, 13] | viability [3, 14] | inhibition [4] | inhibition [5] | growth inhibition [6] | growth inhibition [7] | viability increase [8] | viability [9] | viability [10] | inhibition [11] | RAM network inhibition [12]
1 | CCn1cc(C(=O)NCC2COc3ccccc3O2)c2cc(OC)c(OC)cc2c1=O (stereo not given) | 77.5% (inactive) | 79.3% (inactive) | 0.385% (inactive) | 79% | 79.3% | -6.05% (inactive) | 0.16% (inactive) | -11.4% (inactive) | -33.2% (inactive) | -4.69% (inactive) | 97.9% (inactive) | 86.7% (inactive) | 0.96% (inactive) | 3.33% (inactive)
2 | CCCCNC(=O)Nc1ccnn1C1CCCCC1 | 96.5% (inactive) | 100% (inactive) | 13% (inactive) | 87.2% | 100% | -3.64% (inactive) | 7.14% (inactive) | -5.58% (inactive) | -15% (inactive) | -1.77% (inactive) | 97.9% (inactive) | 90.7% (inactive) | -0.255% (inactive) | -2.79% (inactive)
3 | Cc1ccc(C)c(N2C(=O)CN=C2Nc2ccccc2Cl)c1 | 80.1% (inactive) | 100% (inactive) | 21.3% (inactive) | 78.6% | 100% | -1.95% (inactive) | 2.54% (inactive) | -7.25% (inactive) | -0.67% (inactive) | -0.31% (inactive) | 91.5% (inactive) | 94.4% (inactive) | 0.715% (inactive) | -0.52% (inactive)
4 | COCCn1c(=O)[nH]c2cc(C(=O)N3CCN(c4ccccc4OC)CC3)ccc2c1=O | 110% (inactive) | 85.8% (inactive) | -5.65% (inactive) | 91.4% | 85.8% | -4.87% (inactive) | 0.32% (inactive) | -3.6% (inactive) | -7.11% (inactive) | -0.61% (inactive) | 104% (inactive) | 99% (inactive) | 1.2% (inactive) | 6.96% (inactive)
5 | Cn1ccnc1C(O)c1ccco1 (stereo not given) | 101% (inactive) | 103% (inactive) | 13.1% (inactive) | 89.5% | 103% | -5.39% (inactive) | 1.43% (inactive) | -5.51% (inactive) | -3.72% (inactive) | -0.09% (inactive) | 102% (inactive) | 103% (inactive) | 0.74% (inactive) | 3.14% (inactive)
6 | O=C(c1ccc(NS(=O)(=O)c2cccs2)cc1)N1CCCCC1 | 72.9% (inactive) | 89.9% (inactive) | -7.68% (inactive) | 97.5% | 89.9% | -2.63% (inactive) | -9.05% (inactive) | 1.61% (inactive) | -2.64% (inactive) | -1.41% (inactive) | 93.8% (inactive) | 96.8% (inactive) | 0.805% (inactive) | 1.56% (inactive)
7 | CCc1cc2c(NCCC(=O)O)ncnc2s1 | 83.3% (inactive) | 97.6% (inactive) | 5.87% (inactive) | 91.7% | 97.6% | -3.51% (inactive) | -0.48% (inactive) | -7.78% (inactive) | -13.1% (inactive) | -1.99% (inactive) | 101% (inactive) | 99.6% (inactive) | 3.42% (inactive) | 2.49% (inactive)
8 | COc1ccc(-c2nc(N3CCCC3)[nH]c(=O)c2C#N)cc1 | 97% (inactive) | 87.9% (inactive) | 2.17% (inactive) | 85.8% | 87.9% | -1.45% (inactive) | 0.79% (inactive) | 0.51% (inactive) | 0.48% (inactive) | -0.94% (inactive) | 104% (inactive) | 90.7% (inactive) | 1.63% (inactive) | 3.39% (inactive)
9 | Cc1ccc(S(=O)(=O)c2nc(-c3ccco3)oc2SCC(=O)NCC2CCCO2)cc1 (stereo not given) | 101% (inactive) | 92.8% (inactive) | 6.32% (inactive) | 86.4% | 92.8% | -0.13% (inactive) | -3.02% (inactive) | 0.025% (inactive) | 0.35% (inactive) | -2.88% (inactive) | 101% (inactive) | 104% (inactive) | 1.47% (inactive) | 2.72% (inactive)
10 | COc1ccc(C2C(C#N)=C(C)NC3=C2C(=O)CC(C)(C)C3)c(OC)c1 (stereo not given) | 88.9% (inactive) | 95.3% (inactive) | 23.5% (inactive) | 71.8% | 95.3% | -1.3% (inactive) | -2.7% (inactive) | -22.8% (inactive) | -14.1% (inactive) | -1.62% (inactive) | 97.6% (inactive) | 91.4% (inactive) | 0.825% (inactive) | 1.94% (inactive)
